This is an account of results in paper PMC11024108.

Assay [1] concerns the target AP-2 complex subunit beta (UniProt P63010). Put plainly: cross-link between two proteins; cross-linking mass spectrometry.
The target of assay [2] is AP-1 complex subunit beta-1 (UniProt Q10567). Kind of assay: cross-link between two proteins; co-fractionation; cross-linking mass spectrometry.
Assay [3] deals with AP-2 complex subunit beta (UniProt Q9DBG3). Kind of assay: cross-link between two proteins; cross-linking mass spectrometry.
Assay [4] addresses Actin, alpha cardiac muscle 1 (UniProt P68033). Described as above.
Another assay concerns the target T1, Coronin-2B (UniProt Q8BH44).
T1 sequence: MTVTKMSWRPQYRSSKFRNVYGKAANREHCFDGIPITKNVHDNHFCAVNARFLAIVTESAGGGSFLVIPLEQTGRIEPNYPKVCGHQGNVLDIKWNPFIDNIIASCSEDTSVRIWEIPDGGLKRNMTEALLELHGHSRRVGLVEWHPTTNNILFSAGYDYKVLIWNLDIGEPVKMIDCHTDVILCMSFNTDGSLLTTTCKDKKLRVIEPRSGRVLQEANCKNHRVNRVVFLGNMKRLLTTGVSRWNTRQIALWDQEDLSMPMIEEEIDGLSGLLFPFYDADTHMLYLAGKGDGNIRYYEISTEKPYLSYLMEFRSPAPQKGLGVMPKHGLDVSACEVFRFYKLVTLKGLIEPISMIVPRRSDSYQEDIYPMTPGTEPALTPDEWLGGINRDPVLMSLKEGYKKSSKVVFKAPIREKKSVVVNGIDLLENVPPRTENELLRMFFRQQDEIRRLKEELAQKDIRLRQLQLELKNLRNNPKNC
Described as above.

Another assay concerns the target Myosin-10 (UniProt Q61879). The assay is described as above.
For assay [5], the target named is T2, Phosphatase and actin regulator 1 (UniProt Q2M3X8).
T2 sequence: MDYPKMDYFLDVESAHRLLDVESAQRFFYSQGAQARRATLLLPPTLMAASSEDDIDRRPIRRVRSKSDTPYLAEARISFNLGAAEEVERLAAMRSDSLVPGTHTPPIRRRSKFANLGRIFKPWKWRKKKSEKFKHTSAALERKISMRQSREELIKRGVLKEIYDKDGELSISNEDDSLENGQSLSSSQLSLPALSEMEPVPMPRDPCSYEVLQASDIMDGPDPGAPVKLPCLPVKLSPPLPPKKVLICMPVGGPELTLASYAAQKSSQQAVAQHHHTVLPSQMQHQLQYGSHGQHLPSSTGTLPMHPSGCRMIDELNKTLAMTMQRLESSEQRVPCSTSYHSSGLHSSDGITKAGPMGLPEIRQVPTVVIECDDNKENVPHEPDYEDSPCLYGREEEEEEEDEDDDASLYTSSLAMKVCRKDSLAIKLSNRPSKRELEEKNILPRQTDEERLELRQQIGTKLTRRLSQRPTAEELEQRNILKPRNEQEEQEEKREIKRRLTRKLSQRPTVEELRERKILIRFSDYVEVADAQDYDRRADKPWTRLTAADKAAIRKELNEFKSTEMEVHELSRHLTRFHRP
The assay is described as above.

A further assay addresses T3, Synaptopodin (UniProt Q8CC35).
T3 sequence: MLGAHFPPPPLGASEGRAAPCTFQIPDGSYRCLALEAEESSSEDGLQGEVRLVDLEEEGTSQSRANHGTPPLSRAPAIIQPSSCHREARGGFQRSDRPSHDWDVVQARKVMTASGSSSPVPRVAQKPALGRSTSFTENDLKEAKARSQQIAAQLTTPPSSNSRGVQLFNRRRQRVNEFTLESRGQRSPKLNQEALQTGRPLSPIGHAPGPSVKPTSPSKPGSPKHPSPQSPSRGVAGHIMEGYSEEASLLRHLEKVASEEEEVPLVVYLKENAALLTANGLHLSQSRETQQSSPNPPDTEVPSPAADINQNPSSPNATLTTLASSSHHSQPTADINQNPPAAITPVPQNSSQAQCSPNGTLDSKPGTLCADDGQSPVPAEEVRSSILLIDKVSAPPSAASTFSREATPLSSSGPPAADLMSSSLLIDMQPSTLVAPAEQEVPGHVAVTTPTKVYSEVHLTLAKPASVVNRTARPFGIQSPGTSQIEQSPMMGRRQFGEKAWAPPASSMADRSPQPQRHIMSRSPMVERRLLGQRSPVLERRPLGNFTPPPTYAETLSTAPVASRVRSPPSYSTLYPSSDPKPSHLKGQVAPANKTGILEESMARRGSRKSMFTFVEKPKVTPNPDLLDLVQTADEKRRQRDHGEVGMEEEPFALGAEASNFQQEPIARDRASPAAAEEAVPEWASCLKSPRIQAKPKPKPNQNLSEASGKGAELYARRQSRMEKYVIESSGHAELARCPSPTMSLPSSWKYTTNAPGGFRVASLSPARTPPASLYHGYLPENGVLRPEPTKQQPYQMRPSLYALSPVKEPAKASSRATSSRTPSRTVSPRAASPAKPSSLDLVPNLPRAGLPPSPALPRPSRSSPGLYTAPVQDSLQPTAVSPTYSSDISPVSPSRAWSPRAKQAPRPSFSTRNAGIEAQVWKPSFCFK
Described as above.

The target of the next assay is T4, Tropomodulin-2 (UniProt Q9JKK7).
T4 sequence: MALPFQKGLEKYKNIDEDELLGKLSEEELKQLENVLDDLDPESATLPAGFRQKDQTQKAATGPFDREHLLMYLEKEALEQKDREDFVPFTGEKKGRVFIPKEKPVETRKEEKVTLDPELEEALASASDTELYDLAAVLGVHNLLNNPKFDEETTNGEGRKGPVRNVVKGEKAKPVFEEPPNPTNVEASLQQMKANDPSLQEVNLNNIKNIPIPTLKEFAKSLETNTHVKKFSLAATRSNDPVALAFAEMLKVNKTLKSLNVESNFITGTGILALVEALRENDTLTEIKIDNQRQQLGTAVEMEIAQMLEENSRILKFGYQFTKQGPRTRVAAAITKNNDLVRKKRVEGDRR
The description is as above.

The target in the next assay is Twinfilin-1 (UniProt Q91YR1). The description is as above.
The target of the next assay is T5, Twinfilin-2 (UniProt Q9Z0P5).
T5 sequence: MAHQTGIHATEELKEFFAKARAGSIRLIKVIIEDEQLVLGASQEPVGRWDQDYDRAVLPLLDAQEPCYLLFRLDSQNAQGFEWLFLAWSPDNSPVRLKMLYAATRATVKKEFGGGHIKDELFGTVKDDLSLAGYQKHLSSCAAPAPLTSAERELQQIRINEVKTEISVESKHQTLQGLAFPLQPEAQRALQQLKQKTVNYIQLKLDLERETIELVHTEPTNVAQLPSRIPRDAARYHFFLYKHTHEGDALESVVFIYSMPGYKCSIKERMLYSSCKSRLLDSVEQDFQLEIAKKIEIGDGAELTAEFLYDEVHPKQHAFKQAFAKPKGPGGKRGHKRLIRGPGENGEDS
Described as above.

For another assay, the target named is Unconventional myosin-Va (UniProt Q99104). The assay is described as above.
A further assay has as its target Actin, cytoplasmic 2 (UniProt P63261). The assay is described as above.
The target in a further assay is Epsin-1 (UniProt Q9Y6I3). The description is as above.
For assay [6], the target named is Ubiquitin-like protein NEDD8 (UniProt Q15843). The description is as above.
Assay [7] addresses Actin-related protein 2/3 complex subunit 3 (UniProt Q9JM76). Described as above.
In assay [8] the target is Actin-related protein 2/3 complex subunit 5 (UniProt Q9CPW4). Described as above.
Assay [9] addresses Actin-related protein 2/3 complex subunit 5-like protein (UniProt Q9D898). The description is as above.
In a further assay the target is Beta-synuclein (UniProt Q91ZZ3). Described as above.
In assay [10] the target is Dihydropyrimidinase-related protein 1 (UniProt P97427). The assay is described as above.
Assay [11] concerns the target Dihydropyrimidinase-related protein 3 (UniProt Q62188). Described as above.
The target of the next assay is Histone H1.2 (UniProt P16403). The description is as above.
Assay [12] has as its target Large ribosomal subunit protein eL20 (UniProt Q02543). The description is as above.
Assay [13] concerns the target T6, Serine/arginine-rich splicing factor 7 (UniProt Q16629).
T6 sequence: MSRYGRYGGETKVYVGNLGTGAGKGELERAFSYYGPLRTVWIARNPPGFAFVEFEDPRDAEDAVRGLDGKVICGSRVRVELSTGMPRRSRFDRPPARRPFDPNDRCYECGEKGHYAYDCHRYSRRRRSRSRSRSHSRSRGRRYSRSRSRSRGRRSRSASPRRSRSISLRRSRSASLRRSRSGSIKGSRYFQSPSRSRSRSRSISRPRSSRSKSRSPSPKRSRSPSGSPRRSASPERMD
The description is as above.

Assay [14] addresses Small ribosomal subunit protein eS8 (UniProt P62241). The description is as above.
A further assay deals with Histone H2A type 1-J (UniProt Q99878). The assay is described as above.
The target in another assay is Histone H4 (UniProt P62805). Described as above.
Assay [15] addresses L-lactate dehydrogenase B chain (UniProt P16125). The assay is described as above.
In assay [16] the target is Large ribosomal subunit protein bL17m (UniProt Q9NRX2). The assay is described as above.
The target of assay [17] is Large ribosomal subunit protein eL24 (UniProt P83731). The assay is described as above.
Assay [18] has as its target Large ribosomal subunit protein eL24 (UniProt Q8BP67). Described as above.
Assay [19] deals with Large ribosomal subunit protein eL27 (UniProt P61353). Described as above.
The target of assay [20] is Large ribosomal subunit protein eL30 (UniProt P62888). The description is as above.
Assay [21] concerns the target Large ribosomal subunit protein eL34 (UniProt Q9D1R9). The description is as above.

Sequence of AP-2 complex subunit sigma, P53680 (P53680 whole entry, one chain of several): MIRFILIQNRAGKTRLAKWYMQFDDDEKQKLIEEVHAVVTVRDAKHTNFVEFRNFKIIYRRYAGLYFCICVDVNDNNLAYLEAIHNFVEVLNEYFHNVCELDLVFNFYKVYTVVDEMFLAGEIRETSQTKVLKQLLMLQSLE
Sequence of AP-2 complex subunit beta (UniProt Q9DBG3) (Q9DBG3 whole entry, one chain of several): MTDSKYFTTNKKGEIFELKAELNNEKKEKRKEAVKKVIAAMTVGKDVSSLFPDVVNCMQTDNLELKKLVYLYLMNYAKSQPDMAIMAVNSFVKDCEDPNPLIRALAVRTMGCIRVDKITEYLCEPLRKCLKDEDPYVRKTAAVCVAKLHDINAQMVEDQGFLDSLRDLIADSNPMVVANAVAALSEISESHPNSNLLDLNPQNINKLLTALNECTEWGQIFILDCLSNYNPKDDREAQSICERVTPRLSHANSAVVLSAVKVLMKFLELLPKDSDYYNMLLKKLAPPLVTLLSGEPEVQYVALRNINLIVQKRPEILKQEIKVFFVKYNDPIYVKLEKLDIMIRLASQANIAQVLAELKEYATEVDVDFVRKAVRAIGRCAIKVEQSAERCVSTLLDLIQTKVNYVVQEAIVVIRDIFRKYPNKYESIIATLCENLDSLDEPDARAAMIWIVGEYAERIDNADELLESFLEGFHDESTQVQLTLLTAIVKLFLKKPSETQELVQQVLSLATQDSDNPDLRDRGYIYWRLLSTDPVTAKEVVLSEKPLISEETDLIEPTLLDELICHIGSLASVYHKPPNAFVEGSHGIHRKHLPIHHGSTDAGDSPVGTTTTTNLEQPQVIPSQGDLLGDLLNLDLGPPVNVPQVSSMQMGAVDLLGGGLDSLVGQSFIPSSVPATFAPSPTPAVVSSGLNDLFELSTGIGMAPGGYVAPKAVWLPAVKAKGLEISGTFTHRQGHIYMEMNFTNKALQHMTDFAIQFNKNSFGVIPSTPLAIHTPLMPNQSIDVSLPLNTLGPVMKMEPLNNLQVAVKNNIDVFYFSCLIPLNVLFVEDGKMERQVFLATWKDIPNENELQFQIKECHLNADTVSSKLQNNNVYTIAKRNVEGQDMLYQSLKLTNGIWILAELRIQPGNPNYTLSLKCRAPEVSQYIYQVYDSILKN
Sequence of Histone H1.2 (P16403 whole entry): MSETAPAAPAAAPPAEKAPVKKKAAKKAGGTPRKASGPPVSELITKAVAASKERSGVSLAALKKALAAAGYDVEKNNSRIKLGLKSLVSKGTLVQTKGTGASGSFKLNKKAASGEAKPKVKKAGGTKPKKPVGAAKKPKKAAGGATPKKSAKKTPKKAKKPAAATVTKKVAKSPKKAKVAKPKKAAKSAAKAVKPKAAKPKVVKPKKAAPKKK
Sequence of AP-2 complex subunit beta (UniProt P63010) (P63010 whole entry, one chain of several): as the sequence (Q9DBG3 whole entry, one chain of several) above, with T612A counted along it
Sequence of AP-2 complex subunit sigma, P62743 (P62743 whole entry, one chain of several): as the sequence (P53680 whole entry, one chain of several) above
Sequence of AP-1 complex subunit beta-1 (Q10567 whole entry, one chain of several): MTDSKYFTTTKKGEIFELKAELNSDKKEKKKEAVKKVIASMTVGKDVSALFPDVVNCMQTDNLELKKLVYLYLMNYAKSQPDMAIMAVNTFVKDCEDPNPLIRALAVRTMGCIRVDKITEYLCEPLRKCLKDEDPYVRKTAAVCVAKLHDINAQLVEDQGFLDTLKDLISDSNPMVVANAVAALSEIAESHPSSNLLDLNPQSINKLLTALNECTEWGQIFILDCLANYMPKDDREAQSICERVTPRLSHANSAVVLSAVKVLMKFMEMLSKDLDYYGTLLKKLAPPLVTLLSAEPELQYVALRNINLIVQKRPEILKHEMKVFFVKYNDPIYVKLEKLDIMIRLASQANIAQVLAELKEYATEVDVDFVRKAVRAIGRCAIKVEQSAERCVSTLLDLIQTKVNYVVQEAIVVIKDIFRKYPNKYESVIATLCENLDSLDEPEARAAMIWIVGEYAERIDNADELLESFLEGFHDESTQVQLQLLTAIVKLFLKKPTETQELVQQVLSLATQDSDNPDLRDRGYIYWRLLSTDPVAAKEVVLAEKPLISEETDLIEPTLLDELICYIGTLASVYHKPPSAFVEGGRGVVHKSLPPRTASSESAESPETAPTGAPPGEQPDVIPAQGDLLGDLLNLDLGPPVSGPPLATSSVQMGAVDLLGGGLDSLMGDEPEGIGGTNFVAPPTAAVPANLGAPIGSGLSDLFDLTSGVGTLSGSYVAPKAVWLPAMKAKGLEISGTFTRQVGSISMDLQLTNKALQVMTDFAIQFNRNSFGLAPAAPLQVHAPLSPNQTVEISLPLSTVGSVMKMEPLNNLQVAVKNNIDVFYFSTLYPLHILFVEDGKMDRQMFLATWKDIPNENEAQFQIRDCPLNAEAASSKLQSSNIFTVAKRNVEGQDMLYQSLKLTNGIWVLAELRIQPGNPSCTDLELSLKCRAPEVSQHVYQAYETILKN

Regarding AP-2 complex subunit sigma, P53680, the “listed as a hit” value in assay [1] and in assay [2] was “yes” in each case.

Consider AP-2 complex subunit sigma, P62743, for which the “listed as a hit” value in assay [3] is recorded as “yes”. Actin, cytoplasmic 1, P60710: the “listed as a hit” value (in [4]; in the assay with Coronin-2B; with Myosin-10; in assay [5]; in the assay with Synaptopodin; with Tropomodulin-2) was “yes” in each case. Besides, the “listed as a hit” value with Twinfilin-1, with Twinfilin-2 and in the assay with Unconventional myosin-Va was “yes” throughout. Take “Ubiquitin-ribosomal protein eS31 fusion protein, P62979”: the “listed as a hit” value is recorded as “yes” with Actin, cytoplasmic 2; “yes” with Epsin-1; “yes” in [6].

Consider Actin-related protein 2, P61161, for which the “listed as a hit” value in [7] is on record as “yes”. On to “Actin-related protein 2/3 complex subunit 4, P59999”, for which the “listed as a hit” value in assay [8] and in [9] was “yes” each time. Alpha-synuclein, O55042: the “listed as a hit” value with Beta-synuclein is given as “yes”. In the case of “Dihydropyrimidinase-related protein 2, O08553”, the “listed as a hit” value in assay [10] and in [11] was “yes” each time. On to Histone H1.4, P10412, for which the “listed as a hit” value (with Histone H1.2; in assay [12]; in assay [13]; in assay [14]) was “yes” each time.

Regarding “Large ribosomal subunit protein uL14, P62829”, the “listed as a hit” value with Histone H2A type 1-J is “yes”.

With Histone H2A type 1-C, Q93077, the “listed as a hit” value in the assay with Histone H2A type 1-J is recorded as “yes”. With Histone H2B type F-S, P57053, the “listed as a hit” value with Histone H4 was “yes”.

For the substance L-lactate dehydrogenase A chain, P06151, the “listed as a hit” value in assay [15] was “yes”. For the substance “Large ribosomal subunit protein bL32m, Q9BYC8”, the “listed as a hit” value in [16] is “yes”. In the case of “Large ribosomal subunit protein uL3, P39023”, the “listed as a hit” value in assay [17] is “yes”. With “Small ribosomal subunit protein eS6, P62754”, in assay [18], the “listed as a hit” value is “yes”.

Take “Large ribosomal subunit protein eL34, P49207”: the “listed as a hit” value in assay [19] and in assay [20] was “yes” each time. Consider “Large ribosomal subunit protein eL43, P61513”, for which, in [20], the “listed as a hit” value is listed as “yes”.

With “Large ribosomal subunit protein eL8, P12970”, the “listed as a hit” value in [21] is “yes”.
